The other results are listed elsewhere or left out. Active and inactive are the calls of the source. No rule for the calls is given here.
Molecular target: 5-hydroxytryptamine receptor 5A (Homo sapiens) (UniProt P47898)
Test: HTR5A inverse agonists, retest of hits, confirmation, cell-based, luminescence (AID 504916);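 also: 0% = cells with DMSO and 100% = no cells with DMSO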
Settings: HTR5A-expressing cells, inverse agonism, at 9.3 µM, stronger effect = higher value

Chain of 5-hydroxytryptamine receptor 5A (Homo sapiens) (P47898 whole entry, looked up): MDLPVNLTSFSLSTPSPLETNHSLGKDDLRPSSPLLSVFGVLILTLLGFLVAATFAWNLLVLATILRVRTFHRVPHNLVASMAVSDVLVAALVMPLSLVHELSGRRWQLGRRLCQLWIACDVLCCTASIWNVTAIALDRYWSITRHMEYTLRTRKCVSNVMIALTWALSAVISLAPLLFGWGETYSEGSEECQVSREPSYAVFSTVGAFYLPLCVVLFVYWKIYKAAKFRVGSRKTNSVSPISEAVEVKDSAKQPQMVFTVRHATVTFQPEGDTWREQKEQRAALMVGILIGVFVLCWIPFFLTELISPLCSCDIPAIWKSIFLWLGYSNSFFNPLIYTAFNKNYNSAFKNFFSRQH

inhibition, inactive:
O=C(/C=C/c1ccc(Cl)c([N+](=O)[O-])c1)c1ccc(O)cc1 -8.27%, CCCCCCCCc1c(O)nc(-n2[nH]c(C)c(CCO)c2=O)[nH]c1=O -15.1%, CCOC(=O)NC(=O)C(=CNc1cccc(OC)c1)C(=O)NC(=O)OCC -98.8%, Cc1cc(C)n(-c2ccc(Cl)c(C(=O)O)n2)n1 -6.82%, O=c1ccc2c(-c3ccccc3S(=O)(=O)O)c3ccc(O)c(O)c3oc-2c1O -16.7%, Cc1noc(C)c1COc1cccc(C(=O)Nc2cccnc2)c1 4.42%, COc1ccc(-c2nnc(SC(C)C(=O)NC3CC3)o2)cc1 (configuration not stated) 1.03%

Reference: PubChem BioAssay AID504916 (The Scripps Research Institute Molecular Screening Center, 2011)
